Reference: PubChem BioAssay AID1035470 (Broad Institute, 2014)
The whole screen tested about 1,800 compounds, of which fewer than 10 were called active. About 16% were inconclusive and are not listed.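 The calls were made as follows: active = compound lowering the normal-ribosome reporter at least twice as much as the humanized-ribosome reporter, growth loss under a set limit; inconclusive = no clear call, values can overlap the other calls; inactive = the rest.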 Not all results are given here. Potency and affinity values are given separately.

assay: growth inhibition of wild-type GFP E. coli versus G2058-humanized strain, dose response, G2058 mutant RFP vs wild-type GFP, cherry-pick, two tests (AID 1035470); conditions: E. coli WT-GFP vs G2058-humanized RFP, fluorescence, 24 h; series mostly up to 50 µM

outcome, inactive:
COC(=O)CNC(=O)COC(=O)c1ccc(Cl)nc1
CC(OC(=O)CCc1nc2ccccc2c(=O)[nH]1)C(=O)c1ccc(Br)cc1 (stereo not drawn)
C(=C/c1nccc2c1[nH]c1ccccc12)/c1ccc2c(c1)OCO2
O=C(Nc1cc(S(=O)(=O)N2CCOCC2)ccc1N1CCOCC1)c1ccc([N+](=O)[O-])s1
Cc1cc(Br)cn2c(Cc3cccc(Cl)c3)c(-c3ccco3)nc12
Cc1nc2ccccn2c1C(=O)Nc1ccc(Cl)cc1
COC(=O)c1ccc(CSc2nc3ccccc3s2)o1
C[C@@H]1CCCCO[C@@H](CN(C)C(=O)CCCN(C)C)[C@H](C)CN([C@@H](C)CO)C(=O)c2cc(NC(=O)Nc3cccc4ccccc34)ccc2O1
Cc1nc(Nc2ccccc2)sc1C(=O)Nc1ccccc1
Cn1c(=O)c2c(ncn2CC(O)CNc2ccc(F)cc2)n(C)c1=O (stereo not drawn)
CC1Cc2cc(S(=O)(=O)N3CCN(c4cccc(Cl)c4)CC3)ccc2N1C(=O)C1CC1 (stereo not drawn)
Nc1ccccc1C#CC(=O)c1ccccc1
Cn1cc(CN2CCCC(C(=O)c3cccs3)C2)c(-c2cccc(Cl)c2)n1 (stereo not drawn)
CC(=O)N1c2c(cc(Br)cc2S(=O)(=O)N2CCCCC2)CC1C (stereo not drawn)
CC(OC(=O)COc1ccccc1)C(=O)NC1CCCC1 (stereo not drawn)
O=C(CCNC(=O)c1ccco1)Nc1cccc(Br)c1
CC1(C)CC2CC(C)(CN2c2ncnc3ccccc23)C1 (stereo not drawn)
CS(=O)(=O)N(CC(=O)N1CCc2ccccc2C1)c1cccc(Br)c1
O=S(=O)(NCc1cc(-c2ccccc2)no1)c1ccccc1Cl
CC(=O)c1ccc(-c2cccc([C@H]3[C@@H]4C=CC[C@@H](C)[C@@H]4C(=O)N3Cc3ccccc3)c2)cc1
O=C(NC1CCCCC1)C(c1cccc2ccccc12)n1c(=O)c(-c2ccco2)nc2ccccc21 (stereo not drawn)
CC(C)(C)CC(=O)NCCc1csc(-c2ccccc2)n1
Cc1cccc(NC(=O)CN(C)S(=O)(=O)c2cccs2)c1
Cc1ccc2oc(C(=O)N(C)Cc3ccc(C)o3)c(C)c2c1
O=C(NCc1cccnc1)C1CCN(S(=O)(=O)c2cc([N+](=O)[O-])ccc2Cl)CC1
COc1ccc(CNC(=O)c2sc3nc4c(c(C(F)(F)F)c3c2N)CCC4)cc1OC
CSc1ccccc1OCc1cc(C(=O)N(C)Cc2nonc2C)no1
O=C1Nc2ccc(F)cc2C12Nc1ccccc1-c1nnc(SCc3ccccc3)nc1O2 (stereo not drawn)
COc1cccc(NC2=Nc3cccc4cccc2c34)c1
COCc1nnc(NC(=O)c2ccc(S(=O)(=O)N3CCCC3)cc2)o1
O=C(COc1cccc2c1CCN(Cc1ccc(Br)cc1)C2=O)N1CCOCC1
Cc1cccc(OCc2nc(C#N)c(N3CCCC3)o2)c1
Cc1onc(-c2c(Cl)cccc2Cl)c1C(=O)Nc1ccc(Cl)cn1
NS(=O)(=O)c1ccc(NC(=O)CCC(=O)O)cc1
Cc1ccc(NC(=O)C[n+]2cc(-c3ccccc3)n3c2CCC3)cc1
Cc1ccc(S(=O)(=O)Nc2ccc3c(c2)C(=O)N([C@@H](C)CO)C[C@@H](C)[C@H](CN(C)C(=O)c2ccccc2)OCCCC[C@@H](C)O3)cc1
COc1ccc(NC(=O)Nc2cccc3c2O[C@@H](CN(C)S(=O)(=O)c2ccc(Cl)cc2)[C@H](C)CN([C@@H](C)CO)C3=O)cc1
O=C1c2ccccc2C(=O)N1CCc1c[nH]c2ccccc12
CC(=O)Cc1cc(O)c2ccccc2c1OC(=O)c1ccc(Br)cc1
COc1ccc(CC(=O)NC(C)c2ccc3ccccc3c2)cc1 (stereo not drawn)
Fc1ccc(Br)cc1SCCc1ccncc1
C[C@@H]1CCCCO[C@@H](CN(C)C)[C@H](C)CN([C@@H](C)CO)C(=O)c2cc(NC(=O)Nc3cccc4ccccc34)ccc2O1
Cc1onc(-c2ccccc2)c1C(=O)Oc1ccccc1
COC(=O)c1ccc2nc(-c3ccc(OC)c(OC)c3)c(Cc3ccc(C)cc3)n2c1
COc1ccc(C(=O)NCCC2=CCCCC2)cc1[N+](=O)[O-]
C[C@H]1CN([C@@H](C)CO)C(=O)CCCn2nncc2CO[C@@H]1CN(C)Cc1ccccc1C(F)(F)F
COc1ccc(N2C(=O)C3C(c4ccc(C(=O)O)cc4)NC(Cc4ccccc4)(C(=O)O)C3C2=O)c([N+](=O)[O-])c1 (stereo not drawn)
Cc1ccc2nc(-c3ccc(Cl)cc3)c(Cc3ccccc3C(F)(F)F)n2c1
COc1ccc2cc(CO)c3cc(OC)c(OC)cc3c2c1
CC(C)(C)NC(=O)C(c1ccncc1)N(Cc1ccc(F)cc1)C(=O)c1ccc(-c2ccccc2)[nH]1 (stereo not drawn)
Cc1noc(C)c1NC(=O)N(C)C[C@H]1OCCCC[C@@H](C)Oc2ccc(NC(=O)Nc3cccc4ccccc34)cc2C(=O)N([C@@H](C)CO)C[C@H]1C
Cn1c(CCN2CCOCC2)nc2cc(NC(=O)c3cccs3)ccc21
COc1ccccc1C(C(C(=O)c1ccccc1)N1CCOCC1)N1CCOCC1 (stereo not drawn)
Cc1cccc(-c2ccc([C@H]3[C@@H](CO)N4CCCCN(S(=O)(=O)c5ccccc5C)C[C@H]34)cc2)c1
CCc1cc(CN2CCOCC2)c(NC(=O)c2ccccc2)s1
COc1ccccc1CC(=O)NCCc1c[nH]c2ccccc12
Cn1c(=O)n(C)c2cc([N+](=O)[O-])c(N3CCN(C(=O)c4cccc(F)c4)CC3)cc21
O=C(CSCc1ccc(Br)cc1)NCc1ccccn1
Cc1ccc(CCN2C(=O)c3ccccc3C2C(=O)NCc2cccnc2)cc1 (stereo not drawn)
CS(=O)(=O)c1ccc(Cl)c(NC(=O)COC(=O)c2c(Cl)cccc2Cl)c1
COCC#Cc1ccc2c(c1)O[C@H](CN(C)C(=O)c1ccccc1)[C@@H](C)CN([C@H](C)CO)S2(=O)=O
Cc1noc(C)c1NC(=O)Nc1ccc2c(c1)C(=O)N([C@H](C)CO)C[C@H](C)[C@H](CN(C)C(=O)Nc1ccc3c(c1)OCO3)OCCCC[C@H](C)O2
CC1(C)CC(=O)c2cnc(N3CCc4ccccc43)nc2C1
S=c1nc(-c2cc(Cl)cc(Cl)c2)[nH][nH]1
O=[N+]([O-])c1ccc(NCCNCCOc2nonc2-c2ccccc2)c([N+](=O)[O-])c1
Cc1nn2c(NCc3ccccn3)cc(C(C)C)nc2c1-c1ccccc1
O=S(=O)(NOCc1ccc(Cl)cc1)c1ccc(Cl)cc1
O=C(Nc1ccc2c(c1)OCCO2)C1C(c2ccccc2)=Nc2ccccc2N1C(=O)c1cccnc1 (stereo not drawn)
O=C(COc1ccccc1Cl)Nc1nc(-c2ccncc2)cs1
CCOc1ccccc1N1CC(C(=O)Nc2cccc(S(=O)(=O)N3CCCCC3)c2)CC1=O (stereo not drawn)
COc1ccc(-c2csc3ncn(-c4ccc(C)cc4)c(=O)c23)cc1OC
O=C(NCc1nnnn1-c1ccc(Cl)cc1)c1ccc([N+](=O)[O-])o1
O=[N+]([O-])c1cccc(COc2ccc(CN3CCOCC3)cc2)c1
C[C@@H]1CN([C@@H](C)CO)C(=O)c2cc(NC(=O)C3CC3)ccc2O[C@H]1CN(C)C(=O)Nc1ccc(C(F)(F)F)cc1
CCN(CC(=O)Nc1cccc(S(=O)(=O)N2CCCC2)c1)CC(=O)Nc1ccccc1OC
COC(=O)c1ccc2nc(-c3ccco3)c(Cc3ccc(C)cc3)n2c1
COc1ccc(CC(=O)Nc2cc(S(=O)(=O)Nc3ccc(OC)cc3)ccc2OC)cc1
CC(C)CNc1nc(S(=O)(=O)c2ccccc2)c(Cl)s1
O=C(CN1CCCCC1)n1c2ccccc2c2ccccc21
O=C1c2ccccc2C(c2nnnn2Cc2ccccc2)N1Cc1cccc(F)c1 (stereo not drawn)
Cc1nn(CC(=O)c2ccc(Br)s2)c(C)c1[N+](=O)[O-]
Brc1ccc(-n2cnc(-c3ccccc3)c2)cc1
NC(=O)c1cccnc1Oc1ccc(Cl)cc1Cl
CCc1ccc(NC(=O)CCc2c(C)nn(-c3ccc(N4CCCCC4)nn3)c2C)cc1
COc1ccc2c(c1)-c1nc(N)sc1CC2
CC(C)(C)N(Cc1ccccc1)C(=O)COC(=O)Cn1cnc2ccccc2c1=O
COc1ccc(OC)c(NC(=O)CN(C)CC(=O)Nc2ccccc2Br)c1
O=C(c1ccccc1)C1CN(Cc2ccccc2)CCC1(O)c1ccccc1 (stereo not drawn)
CCC1(CC)NC(=O)N(CC(=O)N2N=C(c3ccc(Cl)cc3)CC2c2ccco2)C1=O (stereo not drawn)
CCOc1ccccc1C(=O)NCC(=O)OCCOc1cccc(Cl)c1
O=C(Nc1cc(F)ccc1F)N1CCCCN2[C@@H](CO)[C@H](c3ccc(-c4ccncc4)cc3)[C@@H]2C1
O=S1(=O)N[C@H](Cc2ccccc2)COc2cc(N3CCSCC3)ccc21
COc1cccc(NC(=O)c2ccc(NCCCN3CCC(C)CC3)c([N+](=O)[O-])c2)c1
Cc1noc(C)c1S(=O)(=O)N(Cc1ccccc1)C(C)C
Cc1ccc(-c2c(=O)n(O)c3ccccc3[n+]2[O-])cc1
Cc1nn2c(C)c(C(=O)Nc3ccccc3)cnc2c1-c1ccccc1
CC(C)(C)S(=O)(=O)Cc1nc(-c2ccc(Cl)c(Cl)c2)cs1
CCCCc1cc2c(cc1NC(=O)CN1CCCCC1)OCCO2
